Test results as given in PubChem BioAssay.
Activity calls are given as the source filed them.

Legend:
[1] = system: Plasmodium falciparum Sir2 (PF13_0152, Sir2A); assay: Plasmodium falciparum Sir2A binding compounds – biochemical, small-molecule microarray, 635 nm fluorescence, primary screen (AID 1098); settings: fluorescence 635 nm, higher = more signal;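 also: score merges spot fluorescence intensity with its signal-to-noise ratio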
[2] = probe aDKK1 binding to arrayed compounds – biochemical, biotinylated probe, 635/667 nm fluorescence, primary screen (AID 1099); settings: small-molecule microarray, higher = more signal;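 also: score merges 667nm spot fluorescence with signal to noise across triplicate slides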
[3] = probe aCHRDL2 binding to arrayed compounds – biochemical, biotinylated probe, 635/667 nm fluorescence, primary screen (AID 1100); settings: small-molecule microarray, higher = more signal
[4] = change in splice reporter luminescence, either direction, cell-based, HEK293, spliceosome inhibition project, primary screen (AID 1101); settings: HEK293 splicing luciferase reporter, 24 h, higher = more signal, called active from +8 up or from −8 down;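 also: HEK293 cells carrying a splicing-competent luciferase reporter gene; test concentration not given here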
[5] = biological target: Fibroblast growth factor 10 (Homo sapiens) (UniProt O15520); assay: compounds binding fibroblast growth factor 10 – biochemical, small-molecule microarray, 635 nm fluorescence, primary screen (AID 1102); settings: FGF10 binding, fluorescence 635 nm, higher = more signal
[6] = system: glycogen synthase kinase-3 (GSK3A per assay name; protocol says GSK3B); assay: compounds binding glycogen synthase kinase-3 – biochemical, small-molecule microarray, 635 nm fluorescence, GSK3A, primary screen (AID 1103); settings: fluorescence 635 nm, higher = more signal; also: the record names both GSK3A and GSK3B
[7] = biological target: Epidermal growth factor receptor (Homo sapiens) (UniProt P00533); assay: compounds binding epidermal growth factor receptor – biochemical, small-molecule microarray, 635 nm fluorescence, primary screen (AID 1104); settings: EGFR binding, higher = more signal;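 also: score merges 667 nm emission intensity with spot signal to noise over triplicate slides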
[8] = biological target: Follistatin-related protein 3 (Homo sapiens) (UniProt O95633); assay: compounds binding follistatin-related protein 3 – biochemical, small-molecule microarray, 635 nm fluorescence, primary screen (AID 1105); settings: FSTL3 binding, higher = more signal;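 also: score merges emission near 667 nm and signal to noise per printed spot across three slides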
[9] = biological target: Dickkopf-related protein 1 (Homo sapiens) (UniProt O94907); assay: small molecules binding DKK1 protein – biochemical, small-molecule microarray, 635 nm fluorescence scan, primary screen (AID 1106); settings: higher = more signal;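 also: score merges emission near 667 nm with signal to noise over three replicate slides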
[10] = system: Inhibin beta A chain (activin A); assay: small molecules binding activin A – biochemical, small-molecule microarray, 635 nm fluorescence scan, primary screen (AID 1107); settings: INHBA, higher = more signal;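 also: mouse activin A protein probed at 4.33 µg/mL on printed slides; score merges bound-protein fluorescence near 667 nm with spot signal-to-noise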
[11] = system: Human papillomavirus type 1a protein E7 (residues 44-93); assay: small molecules binding HPV E7 44-93 – biochemical, small-molecule microarray, residues 44-93, 635 nm fluorescence, primary screen (AID 1108); settings: fluorescence 635 nm, higher = more signal;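 also: E7 fragment applied at 1 µg/mL in TBST for 1 h at 4 C; score combines spot fluorescence with its signal to noise ratio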
[12] = hepatitis C replication reporter changes, two-sided – Huh7 cells, luciferase reporter, HCV replication inhibitor project, primary screen (AID 1109); settings: Huh7 HCV replicon luciferase reporter, 48 h; higher = more signal;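 also: huh7 hepatoma cells harbouring a luciferase neomycin HCV replicon reporter; luciferase luminescence as measure of HCV replicon replication; test concentration not given here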
[13] = biological target: Left-right determination factor 2 (Homo sapiens) (UniProt O00292); assay: small molecules binding LEFTY2 protein – biochemical, small-molecule microarray, 635 nm fluorescence scan, primary screen (AID 1110); settings: higher = more signal
[14] = biological target: Calmodulin-1 (Homo sapiens) (UniProt P0DP23); assay: small molecules binding calmodulin-1 with EGTA – biochemical, small-molecule microarray, Cy5-labelled CALM1, profiling panel (AID 1111); settings: Cy5-CALM1 binding fluorescence, higher = more signal;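 also: labelled calmodulin applied in Tris saline Tween buffer holding calcium plus EGTA and DTT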
[15] = biological target: Calmodulin-1 (Homo sapiens) (UniProt P0DP23); assay: small molecules binding Ca-loaded calmodulin-1 – biochemical, small-molecule microarray, Cy5-labelled CALM1, plus calcium, artefact control for SMM control-protein annotation, profiling panel (AID 1112); settings: Cy5-CALM1 binding fluorescence, higher = more signal;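 also: score merges spot fluorescence with signal to noise from triplicate slides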
[16] = probe aWnt5a binding to arrayed compounds – biochemical, biotinylated probe, 635/667 nm fluorescence, primary screen (AID 1113); settings: small-molecule microarray, higher = more signal;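 also: score merges 667 nm fluorescence intensity with signal-to-noise per printed feature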
[17] = probe aShh binding to arrayed compounds – biochemical, biotinylated probe, 635/667 nm fluorescence, primary screen (AID 1114); settings: small-molecule microarray, higher = more signal;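 also: probe is biotin-labelled aShh protein from a stem cell growth factor screen; measures binding of labelled protein to compounds printed on the slide; score merges feature fluorescence at 667 nm with signal-to-noise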
[18] = probe aNog binding to arrayed compounds – biochemical, biotinylated probe, 635/667 nm fluorescence, primary screen (AID 1115); settings: small-molecule microarray, higher = more signal;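 also: probe is biotinylated aNog protein used at 0.15 µg/mL for 1 h at 4 C; z-score combines 667 nm fluorescence of each spot with its signal to noise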
[19] = biological target: Torsin-1A-interacting protein 1 (Homo sapiens) (UniProt Q5JTV8); assay: compound microarray binding of lysate hLAP1 – cell lysate, small-molecule microarray, COS7 lysate, 635/667 nm fluorescence, primary screen (AID 1116); settings: 635 nm fluorescence, higher = more signal
[20] = biological target: Alpha-bungarotoxin (Bungarus multicinctus) (UniProt P60615); assay: compounds binding labelled alpha-BTX control protein – biochemical, small-molecule microarray, Alexa647 label, 635/667 nm fluorescence, artefact control for SMM control protein annotation, profiling panel (AID 1117); settings: alpha-BTX-A647 binding fluorescence, higher = more signal
Sequence of Alpha-bungarotoxin (Bungarus multicinctus) (P60615 whole entry, looked up): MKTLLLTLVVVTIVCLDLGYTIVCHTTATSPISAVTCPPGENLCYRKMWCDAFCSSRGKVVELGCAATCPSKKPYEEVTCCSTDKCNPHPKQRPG

Sequence of Fibroblast growth factor 10 (Homo sapiens) (O15520 whole entry, looked up): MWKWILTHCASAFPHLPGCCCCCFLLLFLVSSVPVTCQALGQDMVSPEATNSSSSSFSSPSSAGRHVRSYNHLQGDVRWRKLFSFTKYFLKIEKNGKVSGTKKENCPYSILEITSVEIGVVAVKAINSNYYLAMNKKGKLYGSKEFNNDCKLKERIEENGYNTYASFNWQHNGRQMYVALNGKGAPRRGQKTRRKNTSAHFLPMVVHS
Sequence of Follistatin-related protein 3 (Homo sapiens) (O95633 whole entry, looked up): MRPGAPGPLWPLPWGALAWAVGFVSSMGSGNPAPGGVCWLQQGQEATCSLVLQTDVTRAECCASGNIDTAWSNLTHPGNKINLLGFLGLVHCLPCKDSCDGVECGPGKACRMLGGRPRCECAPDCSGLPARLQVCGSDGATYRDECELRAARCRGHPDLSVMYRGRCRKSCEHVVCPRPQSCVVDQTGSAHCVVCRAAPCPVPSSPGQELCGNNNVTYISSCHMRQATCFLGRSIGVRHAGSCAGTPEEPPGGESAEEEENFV
Sequence of Torsin-1A-interacting protein 1 (Homo sapiens) (Q5JTV8 whole entry, looked up): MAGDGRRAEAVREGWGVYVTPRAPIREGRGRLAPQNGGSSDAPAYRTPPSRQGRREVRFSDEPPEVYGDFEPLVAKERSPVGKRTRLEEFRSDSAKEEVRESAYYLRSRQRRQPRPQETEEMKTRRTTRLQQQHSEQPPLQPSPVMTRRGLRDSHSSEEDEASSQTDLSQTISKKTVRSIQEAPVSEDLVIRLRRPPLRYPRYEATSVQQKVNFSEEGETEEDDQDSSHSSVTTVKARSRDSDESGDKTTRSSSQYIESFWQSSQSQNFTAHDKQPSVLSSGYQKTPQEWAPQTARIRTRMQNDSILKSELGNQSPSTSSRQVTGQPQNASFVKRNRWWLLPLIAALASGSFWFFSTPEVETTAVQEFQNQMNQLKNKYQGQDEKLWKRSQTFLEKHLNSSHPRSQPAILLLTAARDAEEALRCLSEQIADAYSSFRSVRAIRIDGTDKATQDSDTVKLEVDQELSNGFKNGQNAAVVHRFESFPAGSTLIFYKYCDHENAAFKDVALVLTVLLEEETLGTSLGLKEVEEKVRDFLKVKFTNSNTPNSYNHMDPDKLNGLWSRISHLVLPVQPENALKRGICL
Sequence of Dickkopf-related protein 1 (Homo sapiens) (O94907 whole entry, looked up): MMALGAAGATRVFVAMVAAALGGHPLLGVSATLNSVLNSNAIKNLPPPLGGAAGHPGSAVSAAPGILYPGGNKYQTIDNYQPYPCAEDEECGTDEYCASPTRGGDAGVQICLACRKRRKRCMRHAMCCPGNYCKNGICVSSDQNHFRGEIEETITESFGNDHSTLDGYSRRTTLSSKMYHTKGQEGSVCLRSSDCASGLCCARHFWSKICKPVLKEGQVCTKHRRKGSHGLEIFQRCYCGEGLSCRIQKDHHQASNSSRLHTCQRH
Sequence of Left-right determination factor 2 (Homo sapiens) (O00292 whole entry, looked up): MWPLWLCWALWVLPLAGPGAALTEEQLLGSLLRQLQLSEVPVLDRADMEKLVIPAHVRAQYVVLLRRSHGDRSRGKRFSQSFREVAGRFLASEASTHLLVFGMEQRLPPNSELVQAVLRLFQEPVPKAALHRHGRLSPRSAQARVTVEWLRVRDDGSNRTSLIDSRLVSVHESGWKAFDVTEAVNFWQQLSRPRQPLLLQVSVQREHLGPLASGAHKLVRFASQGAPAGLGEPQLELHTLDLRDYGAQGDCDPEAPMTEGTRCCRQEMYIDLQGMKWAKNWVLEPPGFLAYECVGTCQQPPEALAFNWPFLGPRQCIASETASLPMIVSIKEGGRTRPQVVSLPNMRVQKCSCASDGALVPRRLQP
Sequence of Epidermal growth factor receptor (Homo sapiens) (P00533 whole entry, looked up): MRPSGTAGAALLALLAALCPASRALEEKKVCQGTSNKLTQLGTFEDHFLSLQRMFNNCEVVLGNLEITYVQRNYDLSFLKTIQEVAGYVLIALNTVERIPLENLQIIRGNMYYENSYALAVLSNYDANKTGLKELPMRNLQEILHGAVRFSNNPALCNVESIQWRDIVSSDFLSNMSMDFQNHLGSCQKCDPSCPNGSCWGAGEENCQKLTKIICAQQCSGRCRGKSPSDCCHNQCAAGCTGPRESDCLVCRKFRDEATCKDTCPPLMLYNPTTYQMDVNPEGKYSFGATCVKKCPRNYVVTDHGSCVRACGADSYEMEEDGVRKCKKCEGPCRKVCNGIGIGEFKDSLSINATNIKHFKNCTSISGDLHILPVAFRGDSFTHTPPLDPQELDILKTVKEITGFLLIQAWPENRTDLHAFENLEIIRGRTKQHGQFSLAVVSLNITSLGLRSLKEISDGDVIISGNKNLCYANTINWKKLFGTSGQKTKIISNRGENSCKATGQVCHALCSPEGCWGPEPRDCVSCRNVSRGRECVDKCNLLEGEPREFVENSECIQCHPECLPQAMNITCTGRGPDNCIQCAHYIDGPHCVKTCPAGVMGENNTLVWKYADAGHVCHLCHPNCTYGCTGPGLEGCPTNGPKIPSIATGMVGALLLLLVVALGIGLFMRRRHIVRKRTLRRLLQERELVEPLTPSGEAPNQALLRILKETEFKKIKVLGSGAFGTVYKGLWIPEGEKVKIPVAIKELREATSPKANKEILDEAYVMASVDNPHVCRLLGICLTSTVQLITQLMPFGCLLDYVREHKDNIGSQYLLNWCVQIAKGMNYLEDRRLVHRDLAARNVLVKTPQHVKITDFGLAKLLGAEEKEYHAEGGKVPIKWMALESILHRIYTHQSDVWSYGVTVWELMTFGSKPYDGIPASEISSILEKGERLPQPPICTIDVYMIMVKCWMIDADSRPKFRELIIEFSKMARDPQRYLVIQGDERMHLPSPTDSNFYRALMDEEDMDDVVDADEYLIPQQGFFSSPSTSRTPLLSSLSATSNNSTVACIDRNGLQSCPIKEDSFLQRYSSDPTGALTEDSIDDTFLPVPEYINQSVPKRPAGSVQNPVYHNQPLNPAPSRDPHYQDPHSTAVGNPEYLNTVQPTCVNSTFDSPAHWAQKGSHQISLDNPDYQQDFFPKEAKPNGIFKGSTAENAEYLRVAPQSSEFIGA

| Compound | composite z-score [1] | composite z-score [2] | composite z-score [3] | z-score [4] | composite z-score [5] | composite z-score [6] | composite z-score [7] | composite z-score [8] | composite z-score [9] | composite z-score [10] | composite z-score [11] | z-score [12] | composite z-score [13] | composite z-score [14] | composite z-score [15] | composite z-score [16] | composite z-score [17] | composite z-score [18] | composite z-score [19] | composite z-score [20] |
| --- | --- | --- | --- | --- | --- | --- | --- | --- | --- | --- | --- | --- | --- | --- | --- | --- | --- | --- | --- | --- |
| CN(C)CCCNC(=O)[C@@]1(C)c2ccccc2C(=O)N(Cc2ccccc2)[C@H]1c1ccc(CO)cc1 | 1.71 | -0.719 | 0.683 | 0.711 (inactive) | -0.476 | -0.35 | -1.48 | -0.456 | 0.0494 | 1 | -0.775 | -1.94 | -0.157 | -1.06 | -1.12 | 0.0026 | -0.138 | -0.33 | -0.281 | -0.358 |
| COc1ccc([Si](C)(C)[C@H]2[C@H](CCO)O[C@@]3(C(=O)N(Cc4cccc(N5C(=O)COc6ccccc65)c4)c4ccccc43)[C@@H]2C)cc1 | 0.957 | 0.0114 | 0.122 | -2.17 (inactive) | -0.222 | -0.585 | -0.686 | 0.0253 | 0.125 | -0.348 | -0.502 | -4.98 | 0.0828 | 0.851 | 0.675 | -0.0417 | -0.0146 | 0.26 | 0.474 | 0.252 |
| CN1C(=O)C2C=CC(C(O)c3cccc(O)c3)N(Nc3ccccc3)C2C1=O (stereo not given) | 1.15 | 0.14 | 0.285 | 1.27 (inactive) | 0.517 | -0.236 | -0.288 | -0.0255 | -0.208 | 0.866 | -0.286 | 0.359 | 0.13 | -0.185 | -0.09 | 0.0597 | 1.72 | 0.582 | 0.203 | 0.041 |
| COCCCNC(=O)[C@@]1(Cc2ccccc2N=[N+]=[N-])N=C(c2ccc(OCCCO)cc2)O[C@H]1c1ccccc1 | 1.55 | 0.231 | 1.01 | 0.181 (inactive) | 0.911 | 1.28 | -0.338 | 0.402 | 0.157 | 1.14 | 1.41 | -1.54 | -0.394 | 0.906 | -0.257 | 0.269 | 0.142 | 1.76 | 1.63 | 0.643 |
| CC(C)(C)N1CC=CC23O[C@@H]4C=CCCOC(=O)C4[C@H]2C(=O)N(CCO)[C@@H]3C1=O (stereo not given in full) | -1.04 | -0.106 | -0.254 | 0.288 (inactive) | -0.385 | -0.649 | -0.306 | -0.959 | -0.492 | 0.0863 | -0.282 | 0.361 | -0.475 | -0.504 | -0.511 | -0.0924 | -0.0146 | 0.0417 | -0.108 | 1.37 |
| COC(=O)[C@@]1(Cc2ccccc2)[C@H]2c3cc(C(=O)N(C)C)n(CCN4CNCC4=O)c3C[C@H]2CN1C(=O)c1ccccc1 | 1.59 | 1.38 | 1.31 | 1.25 (inactive) | -0.243 | -0.604 | -1.71 | -0.618 | -1.59 | 0.433 | -0.5 | 0.188 | -1.47 | 2.98 | -2.29 | 0.401 | 0.0183 | 1.99 | 4.42 | 3.12 |
| C=C(/C(=C/C[C@H](OC(C)=O)c1cccc(OCCO)c1)c1cnc2ccccc2c1)C(C)C | -0.96 | -0.104 | -0.105 | -0.236 (inactive) | 0.904 | 0.324 | 0.705 | 1.49 | 0.783 | 1.98 | 1.05 | -2.31 | 0.524 | -0.309 | -0.502 | -0.118 | -0.264 | 0.0811 | 0.235 | 1.19 |
| NCCCCCCNC(=O)[C@@H]1C[C@@H]2C(=O)N[C@@H](CCCCN)C(=O)N2[C@@H]1c1cccc(OCCO)c1 | 1.85 | 0.772 | 1.14 | -0.615 (inactive) | 0.243 | 0.543 | 0.412 | 0.171 | 1.64 | 0.702 | 1.32 | -0.661 | 1.1 | 1.02 | 1.2 | 0.188 | 1.05 | 2.03 | 0.882 | 0.933 |
| C=CC1c2cc(O)c(OC)cc2CCN1Cc1cc2c(cc1Br)OCO2 (stereo not given) | 1.59 | 0.276 | 1.04 | 0.203 (inactive) | -0.0398 | -0.277 | 0.0492 | 0.327 | 0.565 | 1.9 | -0.483 | -2.93 | 0.15 | -0.941 | -1.24 | -0.1 | 0.199 | 0.2 | 1.69 | 0.271 |
| COc1ccc(-c2nc(-c3ccccc3)c3c(c2C)CO[Si]3(C(C)C)C(C)C)cn1 | -0.18 | -0.0958 | -0.505 | 0.0313 (inactive) | 0.984 | 0.729 | -0.0277 | 0.446 | 0.125 | 0.468 | 0.107 | -1.05 | 0.372 | -0.461 | -0.309 | -0.0405 | 0.0278 | -0.294 | 0.104 | 0.397 |
| COCCOC(=O)N1C(=O)[C@@]2(c3cc(C#CCC(C(=O)OC)C(=O)OC)ccc31)[C@H](C(=O)N1CCc3cc(OC)c(OC)cc3C1)[C@H]1C(=O)O[C@H](c3ccccc3)[C@H](c3ccccc3)N1[C@@H]2c1ccc(OCCO)cc1 | 1.37 | 0.0202 | 0.0313 | 0.382 (inactive) | 1.24 | 1.31 | 0.936 | 1.3 | 0.943 | 0.541 | 1.39 | -0.45 | 0.608 | 0.756 | -0.551 | -0.006 | -0.1 | -0.103 | 0.0568 | 2.16 |
| O=C1C2C=CC(C(O)c3ccc(Br)cc3)N(Nc3ccccc3F)C2C(=O)N1c1ccccc1 (stereo not given) | 0.708 | 0.0952 | 0.703 | -1.93 (inactive) | 0.118 | 0.235 | -0.309 | 0.0807 | -0.325 | 0.404 | 0.861 | -0.445 | -0.134 | 0.0034 | 0.666 | -0.0718 | -0.0626 | -0.571 | -0.147 | 0.225 |
